Assay outcomes (PubChem BioAssay)
An excerpt weighted towards active compounds, which were near 3.3% of everything screened.
WRN inhibitor: blocks human WRN helicase; Q14191; WRN helicase unwinding, fluorescent forked duplex, kinetic; Potency, µM (series often up to 114 µM), for the others: top-dose activity change, negative = inhibition, usual class: inhibitors; 360,000 tested, 0.46% active; also: potency is read from the fitted curve at half-maximal effect; nearly all actives have a fitted effect of over 55% in size
Target sequence (Q14191 whole entry, looked up): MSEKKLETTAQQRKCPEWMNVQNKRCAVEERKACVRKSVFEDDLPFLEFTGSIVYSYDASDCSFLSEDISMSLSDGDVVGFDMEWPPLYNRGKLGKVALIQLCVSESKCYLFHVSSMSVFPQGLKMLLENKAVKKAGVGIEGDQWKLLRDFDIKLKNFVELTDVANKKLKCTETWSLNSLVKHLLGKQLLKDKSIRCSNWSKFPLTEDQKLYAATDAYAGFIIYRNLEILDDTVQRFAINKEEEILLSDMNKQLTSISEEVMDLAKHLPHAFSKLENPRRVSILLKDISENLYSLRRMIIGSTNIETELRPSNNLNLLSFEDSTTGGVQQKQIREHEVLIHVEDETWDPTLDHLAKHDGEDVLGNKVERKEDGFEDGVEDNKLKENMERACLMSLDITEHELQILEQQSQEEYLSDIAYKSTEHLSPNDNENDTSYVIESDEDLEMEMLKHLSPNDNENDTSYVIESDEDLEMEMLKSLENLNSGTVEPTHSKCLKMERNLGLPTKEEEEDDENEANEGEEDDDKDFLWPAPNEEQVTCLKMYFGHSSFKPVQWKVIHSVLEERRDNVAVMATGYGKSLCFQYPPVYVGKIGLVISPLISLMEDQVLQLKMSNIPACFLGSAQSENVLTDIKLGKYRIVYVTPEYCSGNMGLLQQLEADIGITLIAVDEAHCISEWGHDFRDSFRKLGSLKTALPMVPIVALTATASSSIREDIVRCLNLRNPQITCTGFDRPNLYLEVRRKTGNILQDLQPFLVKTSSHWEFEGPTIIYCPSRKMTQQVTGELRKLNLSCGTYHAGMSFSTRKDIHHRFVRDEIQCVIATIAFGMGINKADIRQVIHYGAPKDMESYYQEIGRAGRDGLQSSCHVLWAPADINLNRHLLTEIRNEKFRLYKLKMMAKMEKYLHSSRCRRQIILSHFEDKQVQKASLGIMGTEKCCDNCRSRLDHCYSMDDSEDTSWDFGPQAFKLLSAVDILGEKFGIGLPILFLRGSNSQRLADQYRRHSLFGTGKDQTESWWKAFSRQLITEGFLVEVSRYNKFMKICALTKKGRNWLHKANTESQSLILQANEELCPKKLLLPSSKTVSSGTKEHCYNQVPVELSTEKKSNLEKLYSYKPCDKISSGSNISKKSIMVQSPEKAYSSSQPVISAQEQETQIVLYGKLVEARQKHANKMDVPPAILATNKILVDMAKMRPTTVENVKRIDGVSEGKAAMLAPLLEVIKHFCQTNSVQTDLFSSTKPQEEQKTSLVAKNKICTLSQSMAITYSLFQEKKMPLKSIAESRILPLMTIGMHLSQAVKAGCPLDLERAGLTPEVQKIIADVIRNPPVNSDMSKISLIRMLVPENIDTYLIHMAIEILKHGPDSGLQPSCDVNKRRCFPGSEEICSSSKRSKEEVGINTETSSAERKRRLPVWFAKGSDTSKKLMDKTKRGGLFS
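Fluorescence dequenching readout, ex 525 nm/em 598 nm, kinetic mode: forked duplex DNA (100 nM final) with adjacent fluorophore and quencher unwound by WRN (20 nM final) with 2 mM ATP. Compound preincubation 15 min, room temperature.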
USP1 inh: USP1/UAF1 (human) deubiquitinase inhibition; recombinant USP1/UAF1, Ub-Rhodamine cleavage fluorescence; Potency, µM (series often up to 57.1 µM), inactives show at the top dose activity change, negative = inhibition, most hits filed as inhibitors; O94782; 390,000 tested, 0.23% active; also: potency is read from the fitted curve at half-maximal effect; nearly all actives have a fitted effect of over 60% in size
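Step one: compound is pinned into 1nM USP1/UAF1 in HEPES pH 7.8 buffer with TCEP. Step two: 15 min room-temperature incubation. Step three: Ub-Rho (150nM final) starts cleavage, tracked by fluorescence over six one-minute reads.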
USP2a block: inhibitors of human ubiquitin-specific protease USP2a | O75604 | USP2 core, Ub-CHOP2 coupled fluorogenic reporter, 485/531 | Potency, µM (highest dose often 38.3 µM), without a hit: top-dose activity change, negative = inhibition, actives largely listed as inhibitors | 330,000 tested, 0.01% active | AID 463254;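 also: potency is read from the fitted curve at half-maximal effect; plate controls were DMSO wells for no effect and full inhibition by NEM control for full effect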
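Cell-free coupled assay: 10nM USP2 core preincubated 30min RT with compound in Tris-HCl pH 8.0/CaCl2/CHAPS buffer, then 25nM Ub-CHOP2 and 25nM reporter substrate; fluorescence (Ex 485/Em 531) read after 60min RT, normalized to NEM inhibition, concentration-response curves fitted.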
PI5P4Ka inh: blocks human PI5P4K alpha kinase activity | PI5P4Kalpha enzyme, ADP-Glo luminescence, 60 min; hits give low values | max response, % | 330,000 tested, 1.2% active; active = max response of -50% or lower; inconclusive = between -30% and -50%; inactive = -30% or higher; also: value at the top dose of about 77 µM
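Reactions run in 0.038 M HEPES pH 7.4, 0.28 mM EGTA, 0.1% CHAPS and 5% DMSO, with PI5P4Kalpha, substrate, compound and 5 microM ATP final, one hour at room temperature. Readout is ADP-Glo luminescence.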
PLK1 PBD inh: PLK1 (human) polo-box domain binding inhibition | Plk1 PBD binding of FITC phosphopeptide, fluorescence polarization | Potency, µM, without a hit: max response, negative = inhibition, most hits filed as inhibitors | 360,000 tested, 2.8% active | AID 720504; also: potency is read from the fitted curve at half-maximal effect; series mostly up to about 57 µM; nearly all actives have a fitted effect of over 65% in size
* hit, by the source's call; [ ] = dose if it differs, or a comment. Unless noted, calls follow the shape of the dose curve; as a rule, active = well fitted curve in the direction sought with a large enough effect; inconclusive = small, poorly fitted or top-dose-only effect, or another doubt; inactive = no such curve, though single readings can be large; an effect the other way counts as inactive or inconclusive. Unless noted, % is scaled to controls: 0 for no effect and ±100 for the full control effect.

How did N#Cc1c(SCC(N)=O)nsc1SCc1ccc(Cl)cc1 do in these assays?
WRN inhibitor: 10%; USP1 inh: -25%; USP2a block: 0%; PI5P4Ka inh: 5; PLK1 PBD inh: -2%

How did COC(=O)c1ccccc1CSc1nsc(C)c1C#N do in these assays?
WRN inhibitor: -8%; USP1 inh: -22%; USP2a block: 5%; PI5P4Ka inh: 2; PLK1 PBD inh: 13µM*

Results for COc1ccc(C(=O)Nc2cccc(OC(=O)c3ccc(C)c(C)c3)c2)cc1 ?
WRN inhibitor: -15%; USP1 inh: -22%; USP2a block: -6%; PI5P4Ka inh: 8; PLK1 PBD inh: -8%

How did CCc1ccc(NC(=O)CC2C(=O)N(c3cccc(OC)c3)C(=O)N2Cc2ccc(F)cc2)cc1 (stereo not given) do in these assays?
USP1 inh: -19%

Results for CCOC(=O)N1CCC(N2CCN(Cc3ccc(C)o3)C(CCO)C2)CC1 (stereo not given) ?
WRN inhibitor: -6%; USP1 inh: 1%; USP2a block: 2%; PI5P4Ka inh: -6; PLK1 PBD inh: 15µM*

How did CC(=O)Nc1ccc(SC[C@H](Cc2ccccc2)N2CC[C@@H](C(C)(C)C)CCC2=O)cc1 do in these assays?
WRN inhibitor: -15%; USP1 inh: inconclusive; USP2a block: -10%; PI5P4Ka inh: -1; PLK1 PBD inh: 9.5µM*

What do the screens show for `O=C(Nc1ccc2nc(SCC(=O)N3CCc4ccccc43)sc2c1)c1ccccc1`?
USP1 inh: -12%

What do the screens show for `CCc1ccc(Nc2n[n+](-c3ccccc3)c(-c3ccc(N(CC)CC)cc3)s2)cc1`?
WRN inhibitor: -6%; USP1 inh: inconclusive; USP2a block: -10%; PI5P4Ka inh: -59*; PLK1 PBD inh: 49%

Results for [N-]=C=C1C(=S)NC(=O)[C@H]([n+]2ccccc2)[C@H]1c1ccc(Cl)cc1 ?
WRN inhibitor: -1%; USP1 inh: -12%; USP2a block: -1%; PI5P4Ka inh: inconclusive; PLK1 PBD inh: 27µM*

Results for Cc1cccc(N=Nc2cn[nH]c2-c2ccco2)c1 ?
WRN inhibitor: -6%[57.1 µM]; USP1 inh: -10%; USP2a block: -2%; PI5P4Ka inh: 2; PLK1 PBD inh: 30µM*

How did c1ccc(-c2nnsc2-c2ccccc2)cc1 do in these assays?
WRN inhibitor: -6%; USP1 inh: -21%; USP2a block: 4%; PI5P4Ka inh: -60*; PLK1 PBD inh: 1%

Results for Cc1ccc(C(C)C)c(OCC(=O)NCC2(N(C)C)CCCCC2)c1 ?
USP1 inh: -7%

Results for COc1ccc(NC(=O)C(Cc2ccccc2)n2cccc2)cc1 (stereo not given) ?
WRN inhibitor: -4%; USP1 inh: -4%; USP2a block: 0%; PI5P4Ka inh: 2; PLK1 PBD inh: -16%

How did O=C(Cc1cc(=O)[nH][nH]1)N/N=C/c1c(Cl)cccc1Cl do in these assays?
WRN inhibitor: inconclusive; USP1 inh: -5%; USP2a block: 0%; PI5P4Ka inh: -2; PLK1 PBD inh: 17µM*

Results for COc1cc(S(=O)(=O)NCc2ccccn2)ccc1Cl ?
WRN inhibitor: 4%; USP1 inh: 1%; USP2a block: 0%; PI5P4Ka inh: -12; PLK1 PBD inh: 24µM*

How did N#Cc1c(-c2cccc(Cl)c2)[nH]c(=S)[nH]c1=O do in these assays?
WRN inhibitor: -3%; USP1 inh: -15%; USP2a block: -3%; PI5P4Ka inh: -77*; PLK1 PBD inh: -13%

What do the screens show for `Cn1c(=O)c(=O)n(C)c2cc(N3CCCC3)c(NC(=O)c3ccc(C(C)(C)C)cc3)cc21`?
USP1 inh: -10%

Results for COc1cccc(CNS(=O)(=O)c2ccc(N3CCCCS3(=O)=O)cc2)c1 ?
USP1 inh: 9%

Results for CCC1CCCCN1C(=O)CCS(=O)(=O)c1cc2c(cc1C)NC(=O)CO2 (stereo not given) ?
USP1 inh: -26%

Results for Nc1nnc(SC2CCCC2)s1 ?
WRN inhibitor: -12%; USP1 inh: -18%; USP2a block: 3%; PI5P4Ka inh: -7; PLK1 PBD inh: 27µM*

How did Oc1c(Cl)cc(Cl)c2c1NCCC2 do in these assays?
WRN inhibitor: -21%; USP1 inh: -24%; USP2a block: 1%; PI5P4Ka inh: -4; PLK1 PBD inh: 4.7µM*
